Laboratory results as given in the supplement of paper PMC11732987, “Enantioselective OTUD7B fragment discovery through chemoproteomics screening and high-throughput optimisation” (Communications Chemistry, 2025).

Columns and labels:
Assay in all cases: log2 ratio of Biotin-Ahx-Ub-VS probe labelling (fragment/DMSO); higher = less target engagement (more negative = stronger competition), active = hit call of the paper (q ≤ 0.05, log2 ratio ≤ -1)
Conditions in all cases: compound concentration: 200 uM; treatment time: 3 h
USP34 = USP34 (UniProt Q70CQ2)
USP34, sequence (Q70CQ2 whole entry, the tested form may be a part): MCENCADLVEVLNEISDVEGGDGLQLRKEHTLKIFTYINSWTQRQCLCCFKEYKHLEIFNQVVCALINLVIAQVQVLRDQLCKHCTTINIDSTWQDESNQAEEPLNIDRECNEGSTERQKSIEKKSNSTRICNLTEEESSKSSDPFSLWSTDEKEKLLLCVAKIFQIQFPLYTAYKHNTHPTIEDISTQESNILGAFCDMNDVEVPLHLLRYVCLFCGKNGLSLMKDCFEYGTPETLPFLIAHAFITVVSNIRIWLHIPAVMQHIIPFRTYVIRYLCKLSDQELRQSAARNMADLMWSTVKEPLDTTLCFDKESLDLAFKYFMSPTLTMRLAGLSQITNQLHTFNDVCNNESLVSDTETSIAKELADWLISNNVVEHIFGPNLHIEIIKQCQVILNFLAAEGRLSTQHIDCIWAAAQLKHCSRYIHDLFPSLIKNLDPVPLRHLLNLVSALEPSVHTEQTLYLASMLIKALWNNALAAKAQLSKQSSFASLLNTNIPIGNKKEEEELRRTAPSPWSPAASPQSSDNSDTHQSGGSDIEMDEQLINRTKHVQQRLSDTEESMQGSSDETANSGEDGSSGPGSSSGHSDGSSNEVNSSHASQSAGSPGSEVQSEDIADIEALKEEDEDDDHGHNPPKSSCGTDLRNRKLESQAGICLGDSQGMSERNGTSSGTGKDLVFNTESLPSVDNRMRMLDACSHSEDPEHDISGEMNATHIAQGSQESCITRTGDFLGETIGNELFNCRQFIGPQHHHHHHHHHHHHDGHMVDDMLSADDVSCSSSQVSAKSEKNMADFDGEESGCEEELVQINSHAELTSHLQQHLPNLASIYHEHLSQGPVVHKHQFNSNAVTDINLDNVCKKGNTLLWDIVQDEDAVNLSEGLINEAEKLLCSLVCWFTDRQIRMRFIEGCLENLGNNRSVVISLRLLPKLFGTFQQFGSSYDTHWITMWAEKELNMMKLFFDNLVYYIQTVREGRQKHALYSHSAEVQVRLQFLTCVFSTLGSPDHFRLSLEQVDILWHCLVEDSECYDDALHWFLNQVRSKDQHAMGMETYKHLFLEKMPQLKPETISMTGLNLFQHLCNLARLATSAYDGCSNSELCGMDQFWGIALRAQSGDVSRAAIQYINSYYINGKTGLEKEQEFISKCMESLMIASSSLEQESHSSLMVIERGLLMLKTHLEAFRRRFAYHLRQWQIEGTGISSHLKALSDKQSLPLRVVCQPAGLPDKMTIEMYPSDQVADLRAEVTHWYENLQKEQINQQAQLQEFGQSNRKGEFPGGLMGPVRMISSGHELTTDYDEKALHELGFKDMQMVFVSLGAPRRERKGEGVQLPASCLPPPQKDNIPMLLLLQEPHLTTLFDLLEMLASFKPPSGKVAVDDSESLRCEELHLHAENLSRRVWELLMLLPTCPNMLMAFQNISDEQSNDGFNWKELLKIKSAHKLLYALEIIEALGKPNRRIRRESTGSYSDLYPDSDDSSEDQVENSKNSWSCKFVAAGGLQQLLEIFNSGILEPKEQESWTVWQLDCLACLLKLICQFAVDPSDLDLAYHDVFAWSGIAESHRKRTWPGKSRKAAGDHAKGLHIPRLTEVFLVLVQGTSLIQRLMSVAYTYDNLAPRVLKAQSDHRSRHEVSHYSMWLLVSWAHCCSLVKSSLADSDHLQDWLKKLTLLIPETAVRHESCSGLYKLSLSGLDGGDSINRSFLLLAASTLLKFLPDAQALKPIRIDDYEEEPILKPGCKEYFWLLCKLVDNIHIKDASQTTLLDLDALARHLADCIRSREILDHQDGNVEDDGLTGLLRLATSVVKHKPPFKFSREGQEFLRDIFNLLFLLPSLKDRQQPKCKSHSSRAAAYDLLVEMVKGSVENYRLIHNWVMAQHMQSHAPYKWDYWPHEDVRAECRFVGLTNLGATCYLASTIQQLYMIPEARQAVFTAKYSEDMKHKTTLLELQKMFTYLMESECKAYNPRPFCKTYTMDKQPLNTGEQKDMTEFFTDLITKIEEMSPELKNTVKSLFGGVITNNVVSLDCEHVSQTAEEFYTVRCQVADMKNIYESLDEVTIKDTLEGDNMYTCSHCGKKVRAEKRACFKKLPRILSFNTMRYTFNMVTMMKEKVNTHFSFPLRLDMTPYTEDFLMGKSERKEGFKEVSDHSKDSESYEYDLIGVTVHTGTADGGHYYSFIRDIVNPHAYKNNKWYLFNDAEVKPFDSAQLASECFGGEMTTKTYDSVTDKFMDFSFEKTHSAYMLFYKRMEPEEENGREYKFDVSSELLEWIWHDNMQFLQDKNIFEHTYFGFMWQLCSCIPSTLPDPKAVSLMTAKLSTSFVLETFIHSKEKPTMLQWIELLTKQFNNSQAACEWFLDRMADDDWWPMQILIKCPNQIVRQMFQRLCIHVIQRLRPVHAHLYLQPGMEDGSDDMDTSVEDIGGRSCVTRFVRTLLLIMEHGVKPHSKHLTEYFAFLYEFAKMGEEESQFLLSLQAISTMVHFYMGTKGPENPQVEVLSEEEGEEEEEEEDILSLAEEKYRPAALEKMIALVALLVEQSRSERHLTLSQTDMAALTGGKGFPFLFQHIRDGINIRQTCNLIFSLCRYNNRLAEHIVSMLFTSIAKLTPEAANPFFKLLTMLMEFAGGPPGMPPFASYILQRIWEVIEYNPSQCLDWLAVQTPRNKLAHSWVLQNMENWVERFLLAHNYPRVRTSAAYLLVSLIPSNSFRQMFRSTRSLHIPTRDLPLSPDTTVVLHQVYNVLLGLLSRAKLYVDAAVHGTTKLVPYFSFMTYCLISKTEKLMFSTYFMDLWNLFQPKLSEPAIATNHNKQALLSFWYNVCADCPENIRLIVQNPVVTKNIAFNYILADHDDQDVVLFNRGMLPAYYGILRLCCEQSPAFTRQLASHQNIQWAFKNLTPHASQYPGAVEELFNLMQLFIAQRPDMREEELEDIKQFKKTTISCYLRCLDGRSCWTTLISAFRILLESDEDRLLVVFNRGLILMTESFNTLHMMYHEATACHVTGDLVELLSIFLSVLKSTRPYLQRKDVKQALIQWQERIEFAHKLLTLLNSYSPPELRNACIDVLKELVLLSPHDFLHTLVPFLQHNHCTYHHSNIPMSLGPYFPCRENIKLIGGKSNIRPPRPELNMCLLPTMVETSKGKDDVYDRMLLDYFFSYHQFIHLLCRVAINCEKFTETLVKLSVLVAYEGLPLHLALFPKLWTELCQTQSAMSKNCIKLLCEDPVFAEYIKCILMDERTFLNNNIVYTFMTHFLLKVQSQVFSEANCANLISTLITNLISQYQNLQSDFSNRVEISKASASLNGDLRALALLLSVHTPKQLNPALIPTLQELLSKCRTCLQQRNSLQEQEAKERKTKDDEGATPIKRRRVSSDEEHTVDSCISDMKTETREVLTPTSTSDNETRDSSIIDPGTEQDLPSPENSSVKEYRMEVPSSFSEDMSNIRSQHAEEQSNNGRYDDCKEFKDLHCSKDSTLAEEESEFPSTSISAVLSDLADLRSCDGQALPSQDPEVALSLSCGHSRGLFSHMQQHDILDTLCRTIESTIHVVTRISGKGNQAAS
Procedure, shortened: (§1)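 HEK293T lysate in Tris/CHAPS/IGEPAL buffer with protease inhibitors (495 µg per sample) was given fragment at 200 µM or vehicle for 3 h, in triplicate. It then received Biotin-Ahx-Ub-VS at 0.5 µM final for 1 h. Labelled DUBs were NeutrAvidin-enriched, digested with LysC and trypsin, and run by diaPASEF LC-MS/MS. Values are average log2 fragment/vehicle ratios by unpaired t-test on global-median-normalised Spectronaut quantities of proteins with ≥2 unique peptides.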

USP36 = target: T1, USP36 (UniProt Q9P275)
T1 sequence (whole entry): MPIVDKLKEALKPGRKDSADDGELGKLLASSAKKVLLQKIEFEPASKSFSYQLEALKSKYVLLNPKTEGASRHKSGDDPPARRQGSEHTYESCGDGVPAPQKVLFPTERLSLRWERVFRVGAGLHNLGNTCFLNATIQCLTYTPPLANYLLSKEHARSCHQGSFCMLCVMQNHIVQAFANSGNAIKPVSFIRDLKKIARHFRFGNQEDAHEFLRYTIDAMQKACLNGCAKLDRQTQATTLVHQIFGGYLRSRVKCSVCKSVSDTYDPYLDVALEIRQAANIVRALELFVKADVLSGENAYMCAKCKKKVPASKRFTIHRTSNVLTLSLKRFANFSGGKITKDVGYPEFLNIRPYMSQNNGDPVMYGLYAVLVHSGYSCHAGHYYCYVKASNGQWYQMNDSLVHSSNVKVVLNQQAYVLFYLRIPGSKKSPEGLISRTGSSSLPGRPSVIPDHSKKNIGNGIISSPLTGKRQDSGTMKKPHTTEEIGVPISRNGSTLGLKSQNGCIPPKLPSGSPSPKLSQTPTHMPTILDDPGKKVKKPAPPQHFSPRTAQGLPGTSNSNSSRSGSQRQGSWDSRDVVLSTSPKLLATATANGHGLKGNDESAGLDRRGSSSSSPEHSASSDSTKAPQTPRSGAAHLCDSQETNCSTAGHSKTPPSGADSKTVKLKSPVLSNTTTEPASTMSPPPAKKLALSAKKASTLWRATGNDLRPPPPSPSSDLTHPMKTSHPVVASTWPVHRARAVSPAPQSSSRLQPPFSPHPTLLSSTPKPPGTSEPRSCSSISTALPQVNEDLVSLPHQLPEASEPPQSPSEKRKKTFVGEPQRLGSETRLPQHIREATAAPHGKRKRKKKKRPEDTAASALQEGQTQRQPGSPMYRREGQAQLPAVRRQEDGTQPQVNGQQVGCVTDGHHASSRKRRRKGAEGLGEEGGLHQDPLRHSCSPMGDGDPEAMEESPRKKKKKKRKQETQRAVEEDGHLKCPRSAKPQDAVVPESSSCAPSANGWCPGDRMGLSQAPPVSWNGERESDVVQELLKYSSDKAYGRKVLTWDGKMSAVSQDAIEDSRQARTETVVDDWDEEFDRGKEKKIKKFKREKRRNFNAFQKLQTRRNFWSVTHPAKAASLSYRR
Procedure, shortened: as §1

USP38 = target: T2, USP38 (UniProt Q8NB14)
T2 sequence (whole entry): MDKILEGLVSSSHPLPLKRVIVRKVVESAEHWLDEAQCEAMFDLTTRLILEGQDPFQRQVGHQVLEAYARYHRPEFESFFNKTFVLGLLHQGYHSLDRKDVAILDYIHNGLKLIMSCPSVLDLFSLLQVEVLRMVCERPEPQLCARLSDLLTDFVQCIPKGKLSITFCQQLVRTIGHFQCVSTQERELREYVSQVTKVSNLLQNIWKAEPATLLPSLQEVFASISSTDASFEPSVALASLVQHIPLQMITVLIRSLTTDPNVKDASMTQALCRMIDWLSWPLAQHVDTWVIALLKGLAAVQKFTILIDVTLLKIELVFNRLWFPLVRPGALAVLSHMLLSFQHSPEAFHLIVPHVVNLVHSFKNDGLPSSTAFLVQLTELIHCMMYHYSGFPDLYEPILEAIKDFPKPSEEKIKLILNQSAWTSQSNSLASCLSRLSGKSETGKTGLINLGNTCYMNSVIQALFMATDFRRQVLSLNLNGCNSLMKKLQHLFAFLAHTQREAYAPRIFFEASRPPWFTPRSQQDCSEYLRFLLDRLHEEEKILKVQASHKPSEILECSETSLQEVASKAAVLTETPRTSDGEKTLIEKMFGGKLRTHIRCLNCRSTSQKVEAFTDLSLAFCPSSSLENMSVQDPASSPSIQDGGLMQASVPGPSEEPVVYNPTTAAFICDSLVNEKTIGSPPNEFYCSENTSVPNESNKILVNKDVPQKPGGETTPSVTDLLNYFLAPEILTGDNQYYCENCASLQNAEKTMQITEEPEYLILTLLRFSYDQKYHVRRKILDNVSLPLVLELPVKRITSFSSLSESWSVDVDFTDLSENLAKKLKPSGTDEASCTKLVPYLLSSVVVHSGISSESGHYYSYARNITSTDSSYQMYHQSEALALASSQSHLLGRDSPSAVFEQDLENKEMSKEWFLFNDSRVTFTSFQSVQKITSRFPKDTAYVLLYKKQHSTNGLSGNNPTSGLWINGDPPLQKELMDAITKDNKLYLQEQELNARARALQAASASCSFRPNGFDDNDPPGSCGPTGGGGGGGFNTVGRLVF
Procedure, shortened: as §1

USP39 = target: T3, USP39 (UniProt Q53GS9)
T3 sequence (whole entry): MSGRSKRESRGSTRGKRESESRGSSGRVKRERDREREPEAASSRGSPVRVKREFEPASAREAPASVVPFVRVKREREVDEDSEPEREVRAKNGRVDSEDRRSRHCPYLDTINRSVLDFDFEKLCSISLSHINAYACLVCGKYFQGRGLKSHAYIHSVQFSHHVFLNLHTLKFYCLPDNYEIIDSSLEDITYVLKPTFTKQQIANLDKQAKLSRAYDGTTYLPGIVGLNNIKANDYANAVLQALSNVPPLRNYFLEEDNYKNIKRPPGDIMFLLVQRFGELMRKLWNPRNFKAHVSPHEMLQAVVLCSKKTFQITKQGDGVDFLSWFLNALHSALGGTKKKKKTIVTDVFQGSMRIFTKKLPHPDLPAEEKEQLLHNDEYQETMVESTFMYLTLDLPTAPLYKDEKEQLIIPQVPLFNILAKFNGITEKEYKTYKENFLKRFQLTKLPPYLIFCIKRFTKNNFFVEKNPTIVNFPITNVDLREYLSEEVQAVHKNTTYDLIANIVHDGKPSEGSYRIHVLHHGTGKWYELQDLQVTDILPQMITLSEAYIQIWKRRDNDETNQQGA
Procedure, shortened: as §1

USP4 = target: T4, USP4 (UniProt Q13107)
T4 sequence (whole entry): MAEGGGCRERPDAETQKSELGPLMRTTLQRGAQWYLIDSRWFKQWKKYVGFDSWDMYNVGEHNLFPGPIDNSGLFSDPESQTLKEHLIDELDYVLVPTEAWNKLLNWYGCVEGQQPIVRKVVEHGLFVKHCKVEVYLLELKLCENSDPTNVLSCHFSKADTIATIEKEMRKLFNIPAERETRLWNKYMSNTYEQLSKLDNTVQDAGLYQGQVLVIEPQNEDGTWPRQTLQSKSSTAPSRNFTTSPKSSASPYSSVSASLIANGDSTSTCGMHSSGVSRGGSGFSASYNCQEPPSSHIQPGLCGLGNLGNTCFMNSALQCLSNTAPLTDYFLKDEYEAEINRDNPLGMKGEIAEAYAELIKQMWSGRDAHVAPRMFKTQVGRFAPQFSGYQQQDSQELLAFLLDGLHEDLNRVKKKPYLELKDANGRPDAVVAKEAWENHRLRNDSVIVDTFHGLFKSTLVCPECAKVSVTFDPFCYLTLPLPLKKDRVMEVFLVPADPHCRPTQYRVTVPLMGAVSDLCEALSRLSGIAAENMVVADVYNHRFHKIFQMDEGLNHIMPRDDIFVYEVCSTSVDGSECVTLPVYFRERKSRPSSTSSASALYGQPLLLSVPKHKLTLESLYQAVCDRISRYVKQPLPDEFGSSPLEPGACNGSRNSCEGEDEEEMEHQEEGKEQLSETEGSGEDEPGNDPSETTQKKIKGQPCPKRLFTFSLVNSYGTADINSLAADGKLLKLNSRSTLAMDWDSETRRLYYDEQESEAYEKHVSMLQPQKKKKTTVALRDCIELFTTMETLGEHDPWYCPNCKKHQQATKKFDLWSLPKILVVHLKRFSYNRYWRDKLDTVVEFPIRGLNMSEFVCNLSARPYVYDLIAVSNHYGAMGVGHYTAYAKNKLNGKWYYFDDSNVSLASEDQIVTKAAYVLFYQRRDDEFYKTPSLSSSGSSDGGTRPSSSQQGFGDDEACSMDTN
Procedure, shortened: as §1

Measured: log2 ratio of Biotin-Ahx-Ub-VS probe labelling

Cc1ccc(N2CCC(NC(=O)CCl)C2=O)cc1 (stereo not given)
inactive: USP34 0.132 | USP36 -0.156 | USP38 0.0543 | USP39 0.064 | USP4 0.0879
